Measured values published in PubChem BioAssay.
Values joined by “and” are separate entries in the source; they are usually repeats but may differ in a detail not shown here. Equal entries are not always repeated. Records with an inconclusive call do not appear. Active and inactive are the calls of the source.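 How the source made its calls, unless noted: active means compounds whose cell count with miR-34 switched on is under 0.7 times the count with it off; inactive means the rest.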

Assays:
[1] = sensitizers of A549 cells to miR-34 induction, primary screen, imaging, A549 dox-inducible miR-34, nuclei and caspase counts (AID 1347080); settings: A549 miR-34 inducible, Hoechst nuclei count, 48 h
[2] = survival rescue of mitochondrial mutant cells in low glucose, primary screen, MELAS cybrids, Rieske KO mouse fibroblasts, CellTiter-Glo (AID 1508586;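 active means mean z-score across replicates of 1.96 or higher in either the MELAS or the Rieske mutant cell line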;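 further: z relative to plate mean and SD of compound and empty wells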)
[3] = viability rescue of complex I mutant cybrids, primary screen, cell-based, galactose medium, ATP luminescence (AID 1645843;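 active means z-score of at least 1.8 in each of two replicates, scored against plate mean and spread of sample wells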;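 further: positive z means more ATP and so rescue of galactose-driven cybrid death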); settings: complex I mutant cybrid cells, 72 h, stronger effect = higher value
[4] = hESC survival regulators, cell-based (AID 493140; call rule not given here;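 further: cells exposed to compounds for four days before counting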); settings: human embryonic stem cell survival screen; stronger effect = higher value
[5] = liver-stage malaria parasite growth inhibition, primary screen, cell-based, HepG2, luciferase luminescence, HepG2 viability (AID 624349; in the data active means parasite load remaining mostly below about 12%, no sharp cut-off; inactive means mostly above about 10%;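 further: 100% = mean of DMSO negative control wells on the same plate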); settings: P. berghei liver stage in HepG2, luciferase luminescence, concentration not given here; parasite load remaining: stronger effect = lower value; viability: measured here: HepG2 viability without parasites
[6] = molecular target: ATP-dependent translocase ABCB1 (Homo sapiens) (UniProt P08183); assay: MDR1 (ABCB1) efflux transporter inhibition, cell-based (AID 377; in the data active means fluorescence slope change above about 50%); settings: MDR1-expressing cells, fluorescent substrate accumulation slope; stronger effect = higher value; concentration not given here
[7] = molecular target: Mitogen-activated protein kinase 7 (Homo sapiens) (UniProt Q13164); assay: ERK5 transactivation activators in reporter cells, primary screen, cell-based, HTS (AID 1508626;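 active means luciferase signal above three times the same-plate solvent-only control wells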;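 further: luciferase driven by Gal4-ERK5 fusion binding five Gal4 sites before minimal TATA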); settings: HeLa Gal4-ERK5 transactivation, 18 h, at 5 µM, stronger effect = higher value
[8] = molecular target: NAD(+) hydrolase SARM1 (Homo sapiens) (UniProt Q6SZW1); assay: SARM1 TIR NADase inhibitors, cell lysate, NAD-Glo luminescence (AID 1508614;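 active means compound whose remaining NAD level is above about 45 nM, limit read from the data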); settings: SAM-TIR HEK293T lysate NADase, at 1 µM, stronger effect = higher value
[9] = stronger effect = lower value, cell number ratio, induced over uninduced
[10] = measured here: relative caspase fold change +Dox/-Dox
[11] = measured here: total cells with miR-34 induction, stronger effect = lower value
[12] = measured here: total cells without miR-34 induction
[13] = MELAS cybrid survival, CellTiter-Glo 48 h, stronger effect = higher value
[14] = Rieske KO mouse fibroblast survival, CellTiter-Glo 72 h

ATP-dependent translocase ABCB1 (Homo sapiens), sequence (P08183 whole entry, looked up, the tested form may be a part): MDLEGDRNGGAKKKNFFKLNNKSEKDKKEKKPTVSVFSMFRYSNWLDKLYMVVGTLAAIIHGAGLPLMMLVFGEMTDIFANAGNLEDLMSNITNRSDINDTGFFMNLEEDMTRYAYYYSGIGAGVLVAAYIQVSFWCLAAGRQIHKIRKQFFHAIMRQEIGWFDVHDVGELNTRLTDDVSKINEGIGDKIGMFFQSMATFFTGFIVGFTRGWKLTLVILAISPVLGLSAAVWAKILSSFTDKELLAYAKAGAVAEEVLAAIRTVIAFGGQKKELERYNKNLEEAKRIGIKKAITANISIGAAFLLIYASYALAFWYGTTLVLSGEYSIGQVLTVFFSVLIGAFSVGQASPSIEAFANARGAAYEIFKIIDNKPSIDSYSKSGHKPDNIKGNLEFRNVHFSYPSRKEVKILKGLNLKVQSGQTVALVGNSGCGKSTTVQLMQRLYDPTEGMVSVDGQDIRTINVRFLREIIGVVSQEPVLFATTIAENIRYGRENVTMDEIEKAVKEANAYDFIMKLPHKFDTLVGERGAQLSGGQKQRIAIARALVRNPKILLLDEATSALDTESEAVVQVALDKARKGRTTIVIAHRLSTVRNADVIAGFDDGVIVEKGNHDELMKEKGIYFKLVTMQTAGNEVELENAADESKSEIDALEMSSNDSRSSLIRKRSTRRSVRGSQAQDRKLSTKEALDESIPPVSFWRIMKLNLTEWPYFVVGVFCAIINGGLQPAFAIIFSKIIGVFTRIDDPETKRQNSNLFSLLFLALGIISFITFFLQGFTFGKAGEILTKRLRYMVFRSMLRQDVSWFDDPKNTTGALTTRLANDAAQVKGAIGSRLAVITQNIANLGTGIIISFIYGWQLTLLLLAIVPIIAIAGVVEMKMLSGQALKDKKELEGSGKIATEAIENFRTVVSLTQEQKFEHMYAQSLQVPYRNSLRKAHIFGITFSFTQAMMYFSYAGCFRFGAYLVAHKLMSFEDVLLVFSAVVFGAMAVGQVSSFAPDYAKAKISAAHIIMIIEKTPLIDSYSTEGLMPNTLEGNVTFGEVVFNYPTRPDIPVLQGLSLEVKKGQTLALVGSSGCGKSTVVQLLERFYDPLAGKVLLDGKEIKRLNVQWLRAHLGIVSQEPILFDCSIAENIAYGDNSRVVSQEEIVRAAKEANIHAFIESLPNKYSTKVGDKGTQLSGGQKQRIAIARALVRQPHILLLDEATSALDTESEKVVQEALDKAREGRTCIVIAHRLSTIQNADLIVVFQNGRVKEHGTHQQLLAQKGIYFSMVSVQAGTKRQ
NAD(+) hydrolase SARM1 (Homo sapiens), sequence (Q6SZW1 whole entry, looked up): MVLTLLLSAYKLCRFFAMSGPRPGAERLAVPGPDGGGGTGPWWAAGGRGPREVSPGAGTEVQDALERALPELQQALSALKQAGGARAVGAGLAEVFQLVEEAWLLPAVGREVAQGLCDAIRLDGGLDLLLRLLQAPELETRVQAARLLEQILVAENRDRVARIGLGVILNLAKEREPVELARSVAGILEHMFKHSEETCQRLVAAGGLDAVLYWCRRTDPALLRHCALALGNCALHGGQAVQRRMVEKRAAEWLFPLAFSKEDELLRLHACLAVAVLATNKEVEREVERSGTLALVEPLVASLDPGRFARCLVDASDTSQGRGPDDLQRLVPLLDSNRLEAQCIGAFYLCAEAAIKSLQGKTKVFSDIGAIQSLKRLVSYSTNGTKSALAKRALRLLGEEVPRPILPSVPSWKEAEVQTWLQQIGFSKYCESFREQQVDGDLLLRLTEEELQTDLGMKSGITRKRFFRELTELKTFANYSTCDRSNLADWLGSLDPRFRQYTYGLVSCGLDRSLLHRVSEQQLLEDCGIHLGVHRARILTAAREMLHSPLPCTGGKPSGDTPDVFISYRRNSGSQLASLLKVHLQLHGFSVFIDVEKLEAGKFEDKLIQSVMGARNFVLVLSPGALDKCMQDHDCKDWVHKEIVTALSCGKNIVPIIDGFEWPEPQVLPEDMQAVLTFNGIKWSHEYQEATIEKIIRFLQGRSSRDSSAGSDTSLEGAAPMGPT
Mitogen-activated protein kinase 7 (Homo sapiens), sequence (Q13164 whole entry, looked up, the tested form may be a part): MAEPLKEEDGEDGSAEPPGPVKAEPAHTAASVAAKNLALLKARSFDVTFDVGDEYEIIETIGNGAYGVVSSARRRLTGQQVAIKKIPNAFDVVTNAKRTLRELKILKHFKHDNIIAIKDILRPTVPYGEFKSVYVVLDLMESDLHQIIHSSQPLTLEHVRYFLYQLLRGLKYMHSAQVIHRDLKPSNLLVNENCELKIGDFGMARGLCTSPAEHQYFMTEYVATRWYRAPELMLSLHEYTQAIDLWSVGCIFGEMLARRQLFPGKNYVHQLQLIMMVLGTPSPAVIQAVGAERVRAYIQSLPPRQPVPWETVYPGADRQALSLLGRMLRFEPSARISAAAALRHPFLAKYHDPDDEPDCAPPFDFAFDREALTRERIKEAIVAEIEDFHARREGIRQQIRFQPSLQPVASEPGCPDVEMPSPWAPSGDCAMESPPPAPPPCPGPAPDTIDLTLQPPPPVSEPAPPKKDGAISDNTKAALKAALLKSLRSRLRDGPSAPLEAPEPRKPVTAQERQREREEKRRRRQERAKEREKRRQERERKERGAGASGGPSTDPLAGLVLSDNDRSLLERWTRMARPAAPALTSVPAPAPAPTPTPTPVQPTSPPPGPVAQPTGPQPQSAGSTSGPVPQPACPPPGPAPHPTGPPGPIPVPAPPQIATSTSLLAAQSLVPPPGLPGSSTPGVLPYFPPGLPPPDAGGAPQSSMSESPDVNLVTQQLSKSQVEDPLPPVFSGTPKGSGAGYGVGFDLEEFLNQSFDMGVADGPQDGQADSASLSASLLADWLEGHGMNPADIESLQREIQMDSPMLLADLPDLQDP

| Structure (SMILES) | fold change [1, 9] | fold change [1, 10] | cell count [1, 11] | cell count [1, 12] | z-score [2, 13] | z-score [2, 14] | z-score [3] | survival [4] | parasite load remaining [5] | viability [5] | fold change ([1]; stronger effect = lower value) | fluorescence slope change [6] | luciferase signal [7] | remaining NAD [8] |
| --- | --- | --- | --- | --- | --- | --- | --- | --- | --- | --- | --- | --- | --- | --- |
| COc1cccc2ncn(Cc3cn4ccccc4n3)c(=O)c12 | 0.944 (inactive) | 1.17 | 9180 | 9730 | -0.241 (inactive) | -0.636 | -0.6 (inactive) |  |  |  |  |  |  |  |
| CC(Cc1ccccc1)NCCC(c1ccccc1)c1ccccc1 (configuration not stated) |  | 0.226 | 3500 | 2580 | -0.835 (inactive) and -1.25 (inactive) | -0.134 and -0.319 | -2.66 (inactive) | 2.25 (inactive) | 54.7% (inactive) | 77.6% | 1.36 (inactive) |  |  |  |
| CC1CCCC=C[C@@H]2CC(O)C[C@H]2C(O)C=CC(=O)O1 (some centres not stated) | 1.09 (inactive) | 1.21 | 2230 | 2050 | 4.01 (active) | -2.64 |  |  |  |  |  |  |  |  |
| CCCCC(C#N)(Cn1cncn1)c1ccc(Cl)cc1 (configuration not stated) |  | 1.46 | 9220 | 9830 | 0.49 (inactive) | -0.243 | 0.815 (inactive) |  | 18.9% (inactive) | 67.5% | 0.938 (inactive) |  |  |  |
| CN1CCCCC1Cn1cc(C(=O)c2cc([N+](=O)[O-])ccc2I)c2ccccc21 (configuration not stated) |  | 0.479 and 0.87 | 5220 and 6710 | 5890 and 6500 | 0.0965 (inactive) | -0.371 |  |  |  |  | 0.887 (inactive) and 1.03 (inactive) |  |  |  |
| CCC1C(=O)OCC1Cc1cncn1C (configuration not stated) | 0.926 (inactive) and 0.807 (inactive) and 0.899 (inactive) | 1.4 and 2.3 and 1.43 | 9120 and 8440 and 10400 | 9850 and 10500 and 11500 | -0.194 (inactive) and -0.728 (inactive) | -0.153 and 0.0525 | 1.16 (inactive) and 0.695 (inactive) |  | 38.7% (inactive) | 114% |  |  |  |  |
| CC1C=CC=CCCC=CC=CC=CC=CC(OC2OC(C)C(O)C(N)C2O)CC2O[C@@](O)(CC(O)C(O)CCC(O)CC(O)CC(O)CC(=O)OC(C)C(C)C1O)CC(O)C2C(=O)O (some centres not stated) | 0.946 (inactive) | 1.01 | 7910 | 8370 | 0.0382 (inactive) | 0.415 |  |  |  |  |  |  |  |  |
| CC[C@]1(O)CCC2C3CCC4=CCCCC4C3CC[C@@]21C (some centres not stated) |  | 1.28 | 5670 | 5590 |  |  | -0.425 (inactive) |  |  |  | 1.01 (inactive) |  |  |  |
| CCC(=O)OC(Cc1ccccc1)(c1ccccc1)C(C)CN(C)C (configuration not stated) |  | 0.845 | 9110 | 10200 | 0.276 (inactive) | -0.451 |  | 8.25 (inactive) | 85.5% (inactive) | 74.7% | 0.896 (inactive) |  |  |  |
| C(#CCN1CCCC1)CN1CCCC1 | 0.85 (inactive) | 1.28 | 8550 | 10100 | 0.0358 (inactive) | -0.183 |  | 6.42 (inactive) | 82.8% (inactive) and 98.5% (inactive) | 112% and 92.6% |  | 19.7% (inactive) |  |  |
| C[C@]12CCC(O)CC1=CCC1C2CC[C@@]2(C)C1CC[C@]2(C)O (some centres not stated) |  | 1.41 | 9340 | 10100 |  |  | -0.34 (inactive) |  |  |  | 0.929 (inactive) |  |  |  |
| C[C@]12CC[C@@H](O)C[C@@H]1CC[C@@H]1[C@@H]2CC[C@]2(C)C(=O)CC[C@@H]12 |  | 1.48 | 8170 | 9410 | 0.119 (inactive) | -0.286 |  | 13.1 (inactive) | 90.4% (inactive) and 71.8% (inactive) | 90.3% and 79.5% | 0.869 (inactive) |  |  |  |
| C[C@]12CC[C@H]3[C@@H](CC[C@]4(O)C[C@@H](O)CC[C@]34C=O)[C@@]1(O)CC[C@@H]2C1=CC(=O)OC1 |  | 0.794 | 773 | 713 |  |  |  | 1.42 (inactive) | 0.385% (inactive) | 54% | 1.08 (inactive) | 11.2% (inactive) | 16 AU (inactive) |  |
| C[C@]12CC[C@H](O)C[C@H]1CC[C@@H]1[C@@H]2C[C@@H](O)[C@]2(C)[C@@H](C3=CC(=O)OC3)CC[C@]12O |  | 1.4 | 550 | 772 | 2.02 (active) | -0.935 |  | 8.33 (inactive) | 0.32% (inactive) | 57% | 0.713 (inactive) |  |  |  |
| CN1CC[C@@]23CCCCC2C1Cc1ccc(O)cc13 (some centres not stated) |  | 1.9 | 9070 | 10200 |  |  | 0.545 (inactive) |  |  |  | 0.886 (inactive) |  |  |  |
| CCC(C)(C)O |  | 0.901 | 9020 | 9470 |  |  |  |  |  |  | 0.953 (inactive) |  |  | 10 nM (inactive) |
| CN[C@@H]1[C@@H](O)[C@@H](O[C@@H]2[C@@H](O)[C@H](O[C@H]3O[C@H]([C@@H](C)NC)CC[C@H]3N)[C@@H](N)C[C@H]2N)OC[C@]1(C)O |  | 1.03 | 10000 | 11500 | 0.508 (inactive) | 0.179 |  |  | 20.1% (inactive) | 64.5% | 0.872 (inactive) |  |  |  |
| C[C@]12CC[C@H](O)C[C@H]1CC[C@@H]1[C@@H]2CC[C@]2(C)[C@@H](C3=CC(=O)OC3)CC[C@]12O |  | 1.54 | 557 | 568 | -0.147 (inactive) | 0.0544 |  | 11.7 (inactive) | -9.15% (inactive) and 10.4% (inactive) | 40.6% and 30.9% | 0.981 (inactive) | 80.1% (active) |  |  |
